Assay results: PubChem BioAssay
Calls of active or inactive are those of the source. Unless noted, how the calls were made is not given here.

Experiments:
[1] = compounds binding Alexa647 anti-His antibody – biochemical, small-molecule microarray, 635 nm fluorescence, artefact control for SMM control protein annotation, primary screen (AID 1128); conditions: higher = more signal;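 further: score merges feature fluorescence with signal-to-noise for each printed compound spot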
[2] = system: Human papillomavirus type 1a E7 protein (residues 1-88); assay: HPV1a E7 small-molecule binders, primary screen, biochemical, small-molecule microarray, residues 1-88, 635 nm (AID 1129); conditions: small-molecule microarray binding, fluorescence 635 nm; higher = more signal
[3] = target: Focal adhesion kinase 1 (Homo sapiens) (UniProt Q05397); assay: PTK2 protein binding on printed compound slides – biochemical, small-molecule microarray, 635/667 nm fluorescence, BSA, DTT, primary screen (AID 1130); conditions: 635 nm fluorescence, higher = more signal;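 further: composite of spot emission at 667 nm and signal to noise over triplicate slides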
Chain of Focal adhesion kinase 1 (Homo sapiens) (Q05397 whole entry, looked up): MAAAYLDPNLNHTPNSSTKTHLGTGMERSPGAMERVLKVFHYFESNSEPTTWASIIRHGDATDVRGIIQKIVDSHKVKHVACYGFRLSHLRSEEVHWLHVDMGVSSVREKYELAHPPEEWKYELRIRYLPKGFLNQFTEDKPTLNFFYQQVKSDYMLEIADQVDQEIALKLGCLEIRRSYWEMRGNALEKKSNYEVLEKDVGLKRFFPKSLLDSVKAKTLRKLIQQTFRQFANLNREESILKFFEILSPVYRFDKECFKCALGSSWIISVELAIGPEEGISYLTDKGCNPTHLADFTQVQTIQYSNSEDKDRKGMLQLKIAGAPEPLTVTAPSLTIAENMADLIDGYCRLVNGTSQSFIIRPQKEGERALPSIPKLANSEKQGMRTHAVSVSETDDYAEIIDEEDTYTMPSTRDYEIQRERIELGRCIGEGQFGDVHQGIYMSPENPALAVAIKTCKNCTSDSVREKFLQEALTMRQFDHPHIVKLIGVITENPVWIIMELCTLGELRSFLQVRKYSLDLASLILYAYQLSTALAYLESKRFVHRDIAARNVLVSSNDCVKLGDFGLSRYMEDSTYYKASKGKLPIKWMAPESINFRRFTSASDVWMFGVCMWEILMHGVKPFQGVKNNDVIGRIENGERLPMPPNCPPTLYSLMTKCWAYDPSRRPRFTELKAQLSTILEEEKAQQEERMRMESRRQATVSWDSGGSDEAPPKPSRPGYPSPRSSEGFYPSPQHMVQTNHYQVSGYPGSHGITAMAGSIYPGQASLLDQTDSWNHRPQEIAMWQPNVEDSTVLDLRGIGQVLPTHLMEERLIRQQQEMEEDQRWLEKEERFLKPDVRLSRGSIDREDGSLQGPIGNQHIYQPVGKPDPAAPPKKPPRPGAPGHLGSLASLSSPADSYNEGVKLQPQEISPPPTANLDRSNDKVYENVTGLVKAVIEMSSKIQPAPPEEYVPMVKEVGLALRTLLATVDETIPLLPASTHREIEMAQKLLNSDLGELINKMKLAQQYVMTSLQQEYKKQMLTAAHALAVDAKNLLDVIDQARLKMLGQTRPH

[4] = system: Fibrinogen (Alexa647-labelled); assay: Alexa647-fibrinogen binding to printed small molecules – biochemical, small-molecule microarray, 635/667 nm fluorescence, artefact control for SMM control-protein annotation, profiling panel (AID 1131); conditions: fibrinogen-A647 binding fluorescence, higher = more signal;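 further: z-score merges 667 nm fluorescence with per-spot signal-to-noise over triplicate slides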
[5] = target: Follistatin (Homo sapiens) (UniProt P19883); assay: FST protein binding to printed compounds – biochemical, small-molecule microarray, 635/667 nm fluorescence, primary screen (AID 1132); conditions: 635 nm fluorescence, higher = more signal
Chain of Follistatin (Homo sapiens) (P19883 whole entry, looked up): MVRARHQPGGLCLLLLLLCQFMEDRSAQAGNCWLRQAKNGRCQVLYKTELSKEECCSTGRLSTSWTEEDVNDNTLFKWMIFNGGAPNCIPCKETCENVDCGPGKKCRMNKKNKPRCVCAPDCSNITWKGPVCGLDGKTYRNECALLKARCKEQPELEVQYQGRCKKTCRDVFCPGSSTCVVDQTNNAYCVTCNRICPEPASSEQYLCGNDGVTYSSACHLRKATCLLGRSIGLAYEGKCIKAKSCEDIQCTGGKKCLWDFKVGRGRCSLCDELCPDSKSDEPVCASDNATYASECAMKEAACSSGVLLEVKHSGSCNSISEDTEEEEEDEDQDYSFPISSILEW

[6] = target: Fibroblast growth factor 2 (Homo sapiens) (UniProt P09038); assay: basic fibroblast growth factor binding to printed compounds – biochemical, small-molecule microarray, 635/667 nm fluorescence, primary screen (AID 1133); conditions: FGF2, fluorescence 635/667, higher = more signal
Chain of Fibroblast growth factor 2 (Homo sapiens) (P09038 whole entry, looked up): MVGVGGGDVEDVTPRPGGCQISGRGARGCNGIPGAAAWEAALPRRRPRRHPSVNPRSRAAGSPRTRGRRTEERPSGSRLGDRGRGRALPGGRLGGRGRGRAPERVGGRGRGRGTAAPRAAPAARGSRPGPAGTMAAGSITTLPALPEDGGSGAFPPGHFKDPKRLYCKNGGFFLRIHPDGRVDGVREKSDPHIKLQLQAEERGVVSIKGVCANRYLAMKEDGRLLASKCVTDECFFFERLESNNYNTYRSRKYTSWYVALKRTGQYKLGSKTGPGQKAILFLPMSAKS

[7] = JC-1 mitochondrial potential readout, lung cancer cells – cell-based, A549, JC-1 fluorescence, basal, 24 h, 100 nL, profiling panel (AID 1138); conditions: higher = more signal;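 further: A549 lung adenocarcinoma cells under basal conditions with no added stimulus; test concentration not given here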
Lefty1 = Lefty1 protein binding to printed compounds – biochemical, small-molecule microarray, 635/667 nm fluorescence, primary screen (AID 1139); conditions: fluorescence 635/667, higher = more signal
[8] = system: wheat germ agglutinin (Triticum aestivum), Alexa647-labelled; assay: Alexa647-WGA lectin binding to printed small molecules – biochemical, small-molecule microarray, 635/667 nm fluorescence, artefact control for SMM control-protein annotation, profiling panel (AID 1140); conditions: WGA-A647 binding, 635 nm fluorescence, higher = more signal;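 further: score merges 667 nm feature emission with signal to noise over triplicate slides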
[9] = target: Luciferin 4-monooxygenase (Photinus pyralis) (UniProt P08659); assay: inhibition of purified Photinus pyralis luciferase – biochemical, luminescence, purified enzyme, 2006 set, primary screen (AID 1141); conditions: purified firefly luciferase, SteadyGlo luminescence, 30 min; higher = more signal, called active from +8 up or from −8 down;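 further: cell-free assay with purified firefly luciferase at 100 ng per well in PBS; test concentration not given here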
Chain of Luciferin 4-monooxygenase (Photinus pyralis) (P08659 whole entry, looked up): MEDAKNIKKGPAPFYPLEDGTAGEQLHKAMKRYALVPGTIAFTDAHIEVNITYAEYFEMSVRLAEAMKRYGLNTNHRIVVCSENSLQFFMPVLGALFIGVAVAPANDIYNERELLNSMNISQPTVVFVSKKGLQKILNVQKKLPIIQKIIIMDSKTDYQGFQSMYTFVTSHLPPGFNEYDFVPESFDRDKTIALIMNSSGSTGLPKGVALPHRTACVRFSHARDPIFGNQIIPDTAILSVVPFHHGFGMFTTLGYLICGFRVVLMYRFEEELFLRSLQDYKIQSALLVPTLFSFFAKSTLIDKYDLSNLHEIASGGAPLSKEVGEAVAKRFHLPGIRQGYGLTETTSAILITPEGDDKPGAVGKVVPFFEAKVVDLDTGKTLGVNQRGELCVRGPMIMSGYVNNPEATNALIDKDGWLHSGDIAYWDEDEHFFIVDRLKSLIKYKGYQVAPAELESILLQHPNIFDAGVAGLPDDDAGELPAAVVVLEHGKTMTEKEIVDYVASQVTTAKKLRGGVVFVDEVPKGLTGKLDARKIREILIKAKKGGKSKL

[10] = system: Wnt5a (protein binding on small-molecule microarray); assay: small molecules binding Wnt5a protein – biophysical, small-molecule microarray, 635/667 nm fluorescence, primary screen (AID 1142); conditions: 635 nm fluorescence, higher = more signal;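 further: fluorescence read at 667 nm with signal to noise per printed feature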
[11] = ATP-based viability of Huh7 replicon cells – cell-based, CellTiter-Glo luminescence, basal, 48 h, cytotoxicity control for HCV replication inhibitor project, primary screen (AID 1143); conditions: higher = more signal, called active from +8 up or from −8 down;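 further: Huh7 hepatoma cells carrying a hepatitis C replication reporter with no stimulus; test concentration not given here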
[12] = Pseudomonas biofilm growth suppression – PAO1 strain, BacTiter-Glo luminescence, LB-PBS, primary screen (AID 1144); conditions: P. aeruginosa PAO1 biofilm, 12 h, higher = more signal
[13] = basal CRE-LacZ reporter activity in PC12 – cell-based, unstimulated, primary screen (AID 1145); conditions: no forskolin, luminescence, 4.5 h, higher = more signal, called active from +8 up or from −8 down
[14] = forskolin-driven CRE-LacZ activity in PC12 – cell-based, CRE-LacZ reporter, forskolin-stimulated, primary screen (AID 1146); conditions: luminescence, 4.5 h, higher = more signal, called active from +8 up or from −8 down;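 further: PC12 cells with 6xCRE LacZ reporter stimulated by forskolin 10 µM; beta-galactosidase reporter signal reflecting CREB driven transcription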
[15] = target: Streptavidin (Streptomyces avidinii) (UniProt P22629); assay: compounds binding control protein streptavidin – biophysical, small-molecule microarray, 635/667 nm fluorescence, artefact control for SMM compound annotation, primary screen (AID 1147); conditions: higher = more signal;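 further: signal reflects streptavidin binding to arrayed compounds as a control protein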
Chain of Streptavidin (Streptomyces avidinii) (P22629 whole entry, looked up): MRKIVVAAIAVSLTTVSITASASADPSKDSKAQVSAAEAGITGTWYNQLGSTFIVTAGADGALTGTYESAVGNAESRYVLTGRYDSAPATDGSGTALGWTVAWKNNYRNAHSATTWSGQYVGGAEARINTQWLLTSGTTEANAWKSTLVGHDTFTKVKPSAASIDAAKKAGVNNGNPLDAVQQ

[16] = probe aInhba binding on compound microarray – biochemical, small-molecule microarray, 635/667 nm fluorescence, primary screen (AID 1148); conditions: higher = more signal;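 further: score merges 667nm spot fluorescence with signal-to-noise for antibody binding to printed compounds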
Torsin-1A (Homo sapiens) [17] = target: Torsin-1A (Homo sapiens) (UniProt O14656); assay: TOR1A wild-type binding on microarray – cell lysate, small-molecule microarray, lysate, 635/667 nm, primary screen (AID 1149); conditions: COS7 hTOR1A-WT lysate, 635 nm fluorescence, higher = more signal
Chain of Torsin-1A (Homo sapiens) (O14656 whole entry, looked up): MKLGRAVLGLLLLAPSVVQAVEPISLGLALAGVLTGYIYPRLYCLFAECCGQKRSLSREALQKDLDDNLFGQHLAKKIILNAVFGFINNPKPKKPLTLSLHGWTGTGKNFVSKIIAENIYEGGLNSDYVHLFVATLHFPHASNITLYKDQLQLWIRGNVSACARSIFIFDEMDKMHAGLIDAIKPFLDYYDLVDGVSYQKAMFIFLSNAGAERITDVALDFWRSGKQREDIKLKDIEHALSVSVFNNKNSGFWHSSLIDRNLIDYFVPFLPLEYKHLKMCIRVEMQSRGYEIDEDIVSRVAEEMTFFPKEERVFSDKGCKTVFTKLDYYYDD

Torsin-1A (Homo sapiens) [18] = target: Torsin-1A (Homo sapiens) (UniProt O14656); assay: torsin A mutant lysate binding on microarrays – cell lysate, small-molecule microarray, COS7 lysate, 635/667 nm fluorescence, primary screen (AID 1150); conditions: COS7 hTOR1A mutant lysate, 635 nm fluorescence, higher = more signal;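 further: score pools 667 nm emission and signal to noise measuring lysate protein binding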
[19] = system: Sonic hedgehog protein (Shh); assay: Sonic hedgehog microarray binding compounds – biochemical, small-molecule microarray, 635/667 nm fluorescence, primary screen (AID 1151); conditions: 635 nm fluorescence, higher = more signal;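 further: Shh protein binding to compounds spotted on small-molecule microarray slides; score combines spot fluorescence intensity with signal-to-noise across triplicate slides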

Compound	composite z-score [1]	composite z-score [2]	composite z-score [3]	composite z-score [4]	composite z-score [5]	composite z-score [6]	z-score [7]	composite z-score (Lefty1)	composite z-score [8]	z-score [9]	composite z-score [10]	z-score [11]	z-score [12]	z-score [13]	z-score [14]	composite z-score [15]	composite z-score [16]	composite z-score (Torsin-1A (Homo sapiens) [17])	composite z-score (Torsin-1A (Homo sapiens) [18])	composite z-score [19]
COCCCN1C(=O)[C@@]2(c3ccc([N+](=O)[O-])cc3)CC(=O)N(C3CCCCC3)[C@@H]2c2ccc(CO)cc21	0.245	-0.62	-0.101	-0.538	1.14	0.594	-0.39	0.655	-0.0848	-0.302 (inactive)	-0.0976	-0.253 (inactive)	0.0798 (inactive)	-0.761 (inactive)	-0.593 (inactive)	-0.226	-0.214	0.0116	-0.289	1.41
C=CCN1C(=O)[C@]2(O[C@H](CCO)[C@@H]([Si](C)(C)c3ccc(OC)cc3)[C@@H]2C)c2cc(N3CCCCC3=O)ccc21	1.74	1.2	0.162	0.799	1.32	0.361	0.517	1.52	0.679	-0.117 (inactive)	0.193	-5.37 (inactive)	0.597 (inactive)	3.85 (inactive)	0.22 (inactive)	0.802	0.103	1.1	0.364	2.24
C=C(CCCC)/C(=C/C[C@@H](OC(C)=O)c1ccccc1OCCO)c1cnc2ccccc2c1	1.46	0.356	0.0147	0.143	1.31	0.908	0.222	0.736	0.454	-0.754 (inactive)	0.0953	-1.6 (inactive)	-0.131 (inactive)	2.02 (inactive)	-0.185 (inactive)	-0.0227	-0.0736	1.11	-0.438	1.02
CN1C(=O)C2C=CC(C(O)c3ccc(-c4ccccc4)s3)N(N(c3ccccc3)c3ccccc3)C2C1=O (stereo not given)	0.0993	0.628	0.162	0.528	1.14	-0.314	0.767	-0.119	1.08	-0.377 (inactive)	0.123	-0.0598 (inactive)	-0.468 (inactive)	-0.14 (inactive)	-0.101 (inactive)	1.14	0.12	0.91	-0.0126	0.409
